Experiment [1] deals with Transcription factor E2F1 (Homo sapiens) (UniProt Q01094). Nature of the experiment: ATG_E2F_CIS: Attagene CIS-FACTORIAL HepG2 Assay for human E2F Transcription Factor 1 (AID 2282935). As to conditions: HepG2 Attagene cis-reporter, E2F reporter RNA transcripts; actives raise or lower the signal. The method in brief: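 Transient MRTU transfection of HepG2; 24 h compound exposure; RNA → oligo(dT) RT → PCR → FAM label → HpaI cut → CE fluorescence. Gain/loss of signal fit against DMSO.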
Transcription factor E2F1 (Homo sapiens), sequence (Q01094 whole entry, looked up): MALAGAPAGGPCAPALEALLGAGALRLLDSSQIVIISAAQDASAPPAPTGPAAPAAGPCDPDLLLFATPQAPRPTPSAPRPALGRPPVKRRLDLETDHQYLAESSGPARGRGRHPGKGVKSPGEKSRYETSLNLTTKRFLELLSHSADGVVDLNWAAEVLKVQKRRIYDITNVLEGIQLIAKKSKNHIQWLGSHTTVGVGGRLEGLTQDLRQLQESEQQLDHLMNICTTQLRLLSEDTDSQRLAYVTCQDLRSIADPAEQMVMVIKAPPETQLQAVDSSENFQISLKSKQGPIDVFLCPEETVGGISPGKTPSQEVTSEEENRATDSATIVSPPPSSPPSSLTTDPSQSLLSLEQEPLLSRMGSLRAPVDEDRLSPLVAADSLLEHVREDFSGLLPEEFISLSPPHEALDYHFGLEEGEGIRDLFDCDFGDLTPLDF

A short description of experiment [2]: ATG_E_Box_CIS: Attagene CIS-FACTORIAL HepG2 Assay for human Enhancer Box (E-box) (AID 2282936). Conditions: HepG2 E-box cis-reporter transcription, actives raise or lower the signal. The method in brief:
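Transiently transfected HepG2, endogenous TF-driven reporters, 24 h dosing. Readout: RT-PCR plus capillary electrophoresis of fluorescent reporter fragments. Gain or loss of signal fitted bidirectionally against DMSO baseline.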

A short description of experiment [3]: ATG_M_61_CIS: Attagene CIS-FACTORIAL HepG2 Assay for M61 Transcription Factor (Internal Marker) (AID 2282937). As to conditions: HepG2 Attagene CIS-FACTORIAL M61 internal marker reporter; actives raise or lower the signal. Put shortly:
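Human liver HepG2, transient MRTU transfection (cis promoter elements), 24 h compound. Total RNA → oligo(dT) RT → PCR → FAM label → HpaI → CE. Internal background marker; bidirectional fitting, DMSO = baseline.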

Experiment [4] is described as follows: ATG_EGR_CIS: Attagene CIS-FACTORIAL HepG2 Assay for human Early Growth Response 1 (EGR1) (AID 2282938). Conditions: HepG2 Attagene CIS-FACTORIAL EGR reporter mRNA; actives raise or lower the signal. The method in brief: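 Transient transfection of human HepG2 with multiple cis-regulated reporter units, chemical exposure 24 h, total RNA isolated. Reverse transcription, PCR, fluorescent labelling and capillary electrophoresis quantify reporter transcripts; activity fitted bidirectionally against DMSO.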

Experiment [5] can be described thus: ATG_M_19_CIS: Attagene CIS-FACTORIAL HepG2 Assay for M19 Transcription Factor (Internal Marker) (AID 2282939). Conditions: HepG2 Attagene CIS-FACTORIAL M19 internal marker reporter; actives raise or lower the signal. The method in brief:
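HepG2, MRTU transient transfection, 24 h dosing. Total RNA → RT-PCR → 6-FAM primer extension → HpaI digest → CE fluorescence. Bidirectional curve fit, DMSO negative control.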

Experiment [6] is described as follows: ATG_ERE_CIS: Attagene CIS-FACTORIAL HepG2 Assay for Estrogen Response Element (ERE) (AID 2282940). As to conditions: HepG2 ERE cis-reporter, Attagene RNA transcript; actives raise or lower the signal. Put shortly:
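After a 24 h chemical treatment, RNA from reporter-transfected HepG2 cells is reverse-transcribed, PCR-amplified and fluorescently labelled. Fragments separated by capillary electrophoresis give reporter signal; DMSO serves as negative control.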

A short description of experiment [7]: ATG_Ets_CIS: Attagene CIS-FACTORIAL HepG2 Assay for human Erythroblast Transformation Specific (ETS) (AID 2282941). Conditions: HepG2 ETS cis-reporter transcription, actives raise or lower the signal. Put shortly:
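RT-PCR/capillary electrophoresis fluorescence read-out of reporter mRNA; HepG2 transient multi-reporter transfection; 24 h compound exposure; gain or loss of signal fitted bidirectionally relative to DMSO.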

Experiment [8] has as its target Hepatocyte nuclear factor 3-beta (Homo sapiens) (UniProt Q9Y261). In words: ATG_FoxA2_CIS: Attagene CIS-FACTORIAL HepG2 Assay for human Forkhead box A2 (FOXA2) (AID 2282942). Conditions: HepG2 cis-reporter transcription factor activity, 24 h; actives raise or lower the signal. The method in brief:
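Transient MRTU transfection of HepG2 liver cells; 24 h treatment; total RNA → oligo(dT) RT → PCR → FAM primer extension → HpaI cut → CE. Bidirectional fit vs DMSO.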

The nature of experiment [9]: ATG_FoxO_CIS: Attagene CIS-FACTORIAL HepG2 Assay for human Forkhead box O (FoxO) (AID 2282943). Conditions: HepG2 Attagene cis-reporter, FoxO element, mRNA; actives raise or lower the signal. Put shortly: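 HepG2 cells transiently transfected with cis-element-driven reporter units report endogenous FoxO activity. After 24 h chemical exposure, reporter mRNA quantified by RT-PCR, fluorescent labeling, HpaI digestion and capillary electrophoresis; bidirectional fit versus DMSO.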

A short description of experiment [10]: ATG_GATA_CIS: Attagene CIS-FACTORIAL HepG2 Assay for human GATA Binding Protein (AID 2282944). As to conditions: HepG2 GATA cis-element reporter, Attagene multiplex mRNA; actives raise or lower the signal. Put shortly: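 Cells: HepG2, transiently transfected with cis-regulated reporter transcription units. Exposure: 24 h. Detection: RT-PCR plus capillary electrophoresis of FAM-labeled fragments. Analysis: bidirectional, DMSO as baseline.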

Experiment [11] can be described thus: ATG_GLI_CIS: Attagene CIS-FACTORIAL HepG2 Assay for human Zinc Finger Protein GLI1 (AID 2282945). Conditions: HepG2, Attagene cis-factorial reporter mRNA, GLI element; actives raise or lower the signal. Put shortly:
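Transiently transfected HepG2 cells report endogenous transcription factor activity via cis-element-driven reporter units. After 24 h compound exposure, reporter mRNA was measured by RT-PCR with capillary electrophoresis; bidirectional fitting against DMSO baseline.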

The target of experiment [12] is Bile acid receptor (Homo sapiens) (UniProt Q96RI1). Nature of the experiment: ATG_IR1_CIS: Attagene CIS-FACTORIAL HepG2 Assay for human Nuclear Receptor Subfamily 1 Group H Member 4 (NR1H4), IR1 submotif (AID 2282946). Conditions: IR1 reporter transcription, actives raise or lower the signal. Put shortly: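 Fluorescence of capillary-separated, HpaI-digested RT-PCR reporter products gave IR1-element mRNA induction in HepG2 cells 24 h after dosing. Endogenous transcription factors drove the cis-regulated reporters; activity was fitted bidirectionally against DMSO.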
Bile acid receptor (Homo sapiens), sequence (Q96RI1 whole entry, looked up): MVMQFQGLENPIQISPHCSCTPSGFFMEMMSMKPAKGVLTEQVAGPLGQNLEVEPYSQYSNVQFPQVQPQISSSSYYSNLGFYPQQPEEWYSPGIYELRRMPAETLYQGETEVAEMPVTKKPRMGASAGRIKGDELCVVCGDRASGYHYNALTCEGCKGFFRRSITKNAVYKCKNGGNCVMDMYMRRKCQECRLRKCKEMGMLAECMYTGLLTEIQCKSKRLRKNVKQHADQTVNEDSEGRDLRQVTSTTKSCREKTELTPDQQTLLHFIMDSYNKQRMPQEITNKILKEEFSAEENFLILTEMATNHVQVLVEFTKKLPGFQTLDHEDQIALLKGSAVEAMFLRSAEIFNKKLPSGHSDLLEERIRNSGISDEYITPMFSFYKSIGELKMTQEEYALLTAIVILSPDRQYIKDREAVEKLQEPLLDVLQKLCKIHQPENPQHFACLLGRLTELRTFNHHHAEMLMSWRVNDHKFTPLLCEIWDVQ

Experiment [13] can be described thus: ATG_GRE_CIS: Attagene CIS-FACTORIAL HepG2 Assay for human Glucocorticoid Response Elements (GRE) (AID 2282947). As to conditions: HepG2 GRE cis-reporter, Attagene multiplex mRNA; actives raise or lower the signal. The method in brief:
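Read-out: fluorescent reporter-transcript fragments separated by capillary electrophoresis after RT-PCR. Transiently transfected HepG2 cells carrying cis-element-driven reporter units were dosed for 24 h; gain or loss of signal fitted against DMSO control.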

A short description of experiment [14]: ATG_ISRE_CIS: Attagene CIS-FACTORIAL HepG2 Assay for human Interferon Regulatory Factor 1 (IRF1) binding to an Interferon-Stimulated Response Element (ISRE) (AID 2282948). Conditions: HepG2 ISRE cis-reporter (Attagene), mRNA transcription readout; actives raise or lower the signal. The method in brief: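 Read-out: fluorescent RT-PCR products resolved by capillary electrophoresis, reporting endogenous transcription factor activity via ISRE-driven reporter mRNA in transfected HepG2 cells dosed for 24 h; gain or loss fitted relative to DMSO.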

Experiment [15] is described as follows: ATG_M_32_CIS: Attagene CIS-FACTORIAL HepG2 Assay for M32 Transcription Factor (Internal Marker) (AID 2282949).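 Also: background control marker of the multiplexed CIS panel rather than a real target.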 As to conditions: HepG2 Attagene cis-factorial M32 reporter, mRNA; actives raise or lower the signal. Put shortly:
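Using DMSO as baseline, bidirectional curve fits were applied to reporter mRNA signals. These came from transiently transfected HepG2 cells exposed for 24 h, with RNA analysed by RT-PCR, FAM primer extension, HpaI digestion and CE.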

Experiment [16] can be described thus: ATG_M_06_CIS: Attagene CIS-FACTORIAL HepG2 Assay for M06 Transcription Factor (Internal Marker) (AID 2282950). Conditions: HepG2 Attagene CIS-FACTORIAL M06 internal marker reporter; actives raise or lower the signal. Put shortly: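 Measured 24 h post-dosing in transiently transfected HepG2 cells, this internal-marker endpoint reports reporter mRNA via RT-PCR with fluorescent primer extension and capillary electrophoresis. DMSO served as negative control and baseline for bidirectional fitting.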

Experiment [17] deals with Hypoxia-inducible factor 1-alpha (Homo sapiens) (UniProt Q16665). In words: ATG_HIF1a_CIS: Attagene CIS-FACTORIAL HepG2 Assay for human Hypoxia Inducible Factor 1 (HIF1A) (AID 2282951). Conditions: HepG2 Attagene cis-factorial HIF1a reporter transcription; actives raise or lower the signal. The method in brief: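 Transient MRTU transfection of human HepG2 liver cells, 24 h compound treatment, then total RNA isolation, oligo(dT) reverse transcription, PCR amplification, fluorescent labelling and capillary electrophoresis of reporter fragments. Gain or loss relative to DMSO.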
Hypoxia-inducible factor 1-alpha (Homo sapiens), sequence (Q16665 whole entry, looked up, the tested form may be a part): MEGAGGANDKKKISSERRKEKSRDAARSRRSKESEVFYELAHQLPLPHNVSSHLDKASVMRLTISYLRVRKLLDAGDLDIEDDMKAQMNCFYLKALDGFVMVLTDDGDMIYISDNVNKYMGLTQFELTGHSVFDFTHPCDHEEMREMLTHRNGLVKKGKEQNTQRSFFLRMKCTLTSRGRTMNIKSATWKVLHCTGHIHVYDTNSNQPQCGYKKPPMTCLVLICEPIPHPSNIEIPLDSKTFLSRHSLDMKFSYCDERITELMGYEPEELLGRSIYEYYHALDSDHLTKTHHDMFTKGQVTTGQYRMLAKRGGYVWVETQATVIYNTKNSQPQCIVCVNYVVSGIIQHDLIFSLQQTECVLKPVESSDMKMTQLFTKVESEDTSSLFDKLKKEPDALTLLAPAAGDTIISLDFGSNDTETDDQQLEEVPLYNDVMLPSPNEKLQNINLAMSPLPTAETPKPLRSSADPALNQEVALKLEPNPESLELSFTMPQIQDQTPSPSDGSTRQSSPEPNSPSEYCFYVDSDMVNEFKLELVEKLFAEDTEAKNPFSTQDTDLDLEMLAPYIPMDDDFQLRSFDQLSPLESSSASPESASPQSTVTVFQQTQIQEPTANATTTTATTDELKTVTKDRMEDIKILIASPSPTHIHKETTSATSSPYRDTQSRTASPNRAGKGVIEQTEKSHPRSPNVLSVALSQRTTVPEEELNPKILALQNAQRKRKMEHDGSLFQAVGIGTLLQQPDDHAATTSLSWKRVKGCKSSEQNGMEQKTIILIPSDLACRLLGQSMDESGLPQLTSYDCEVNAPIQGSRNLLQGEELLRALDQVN

Experiment [18] deals with Hepatocyte nuclear factor 6 (Homo sapiens) (UniProt Q9UBC0). Nature of the experiment: ATG_HNF6_CIS: Attagene CIS-FACTORIAL HepG2 Assay for human Hepatocyte Nuclear Factor 6 (HNF6) (AID 2282952). As to conditions: HepG2 Attagene cis-factorial HNF6 reporter transcription; actives raise or lower the signal. Put shortly:
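Readout: fluorescent reporter-transcript fragments resolved by capillary electrophoresis after RT-PCR, reflecting endogenous factor activity in transfected HepG2. Exposure 24 h. Gain or loss of signal fitted bidirectionally against DMSO.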

Experiment [19] deals with Heat shock factor protein 1 (Homo sapiens) (UniProt Q00613). In words: ATG_HSE_CIS: Attagene CIS-FACTORIAL HepG2 Assay for human Heat Shock Transcription Factor 1 (HSE) (AID 2282953). As to conditions: HepG2 HSE cis-reporter, Attagene RNA transcription; actives raise or lower the signal. The method in brief:
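Reporter mRNA induction in HepG2 is measured 24 h after dosing, using transiently transfected multiplexed cis-regulated reporter units. Signal comes from capillary electrophoresis of labelled RT-PCR products, with DMSO as negative control.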

The nature of experiment [20]: ATG_MRE_CIS: Attagene CIS-FACTORIAL HepG2 Assay for human Metal Responsive Element (MRE) (AID 2282954). As to conditions: HepG2 MRE cis-reporter transcription, Attagene multiplex; actives raise or lower the signal. The method in brief:
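RT-PCR/capillary electrophoresis readout of reporter mRNA, 24 h post-dosing, in HepG2 cells transfected with multiplexed cis-regulated reporter constructs. Gain or loss of signal fitted bidirectionally against DMSO baseline.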

The source made the active and inactive calls. The calls were made as follows: active = hit-call score of the fitted dose curve at least 0.9, where 1 is the maximum; inactive = score below 0.9.

Heat shock factor protein 1 (Homo sapiens), sequence (Q00613 whole entry, looked up): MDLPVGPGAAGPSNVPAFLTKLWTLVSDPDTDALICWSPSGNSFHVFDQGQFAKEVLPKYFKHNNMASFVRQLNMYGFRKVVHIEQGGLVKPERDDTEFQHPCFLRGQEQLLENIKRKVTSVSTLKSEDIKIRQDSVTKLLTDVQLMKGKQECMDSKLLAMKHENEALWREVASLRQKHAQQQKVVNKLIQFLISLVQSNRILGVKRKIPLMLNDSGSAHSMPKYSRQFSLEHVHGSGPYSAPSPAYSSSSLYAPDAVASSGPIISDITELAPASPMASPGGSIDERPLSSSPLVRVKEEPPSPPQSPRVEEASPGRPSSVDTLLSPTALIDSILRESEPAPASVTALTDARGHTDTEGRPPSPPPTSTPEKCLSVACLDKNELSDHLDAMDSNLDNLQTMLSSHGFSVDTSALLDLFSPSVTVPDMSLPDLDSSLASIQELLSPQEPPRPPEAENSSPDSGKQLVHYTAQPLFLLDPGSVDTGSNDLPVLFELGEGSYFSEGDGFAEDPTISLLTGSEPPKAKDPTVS
Hepatocyte nuclear factor 3-beta (Homo sapiens), sequence (Q9Y261 whole entry, looked up): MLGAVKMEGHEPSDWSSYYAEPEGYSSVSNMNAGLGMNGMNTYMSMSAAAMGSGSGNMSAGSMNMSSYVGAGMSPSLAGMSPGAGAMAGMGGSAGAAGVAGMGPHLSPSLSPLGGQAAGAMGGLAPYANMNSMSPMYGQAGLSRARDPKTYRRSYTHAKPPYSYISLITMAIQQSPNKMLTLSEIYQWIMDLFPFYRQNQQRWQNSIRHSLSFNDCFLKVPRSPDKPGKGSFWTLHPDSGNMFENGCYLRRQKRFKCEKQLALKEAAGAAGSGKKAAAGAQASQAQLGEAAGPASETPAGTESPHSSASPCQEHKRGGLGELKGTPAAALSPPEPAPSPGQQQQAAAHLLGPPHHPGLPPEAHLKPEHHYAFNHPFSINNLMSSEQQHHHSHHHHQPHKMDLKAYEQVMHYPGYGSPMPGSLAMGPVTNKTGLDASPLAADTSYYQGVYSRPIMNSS
Hepatocyte nuclear factor 6 (Homo sapiens), sequence (Q9UBC0 whole entry, looked up, the tested form may be a part): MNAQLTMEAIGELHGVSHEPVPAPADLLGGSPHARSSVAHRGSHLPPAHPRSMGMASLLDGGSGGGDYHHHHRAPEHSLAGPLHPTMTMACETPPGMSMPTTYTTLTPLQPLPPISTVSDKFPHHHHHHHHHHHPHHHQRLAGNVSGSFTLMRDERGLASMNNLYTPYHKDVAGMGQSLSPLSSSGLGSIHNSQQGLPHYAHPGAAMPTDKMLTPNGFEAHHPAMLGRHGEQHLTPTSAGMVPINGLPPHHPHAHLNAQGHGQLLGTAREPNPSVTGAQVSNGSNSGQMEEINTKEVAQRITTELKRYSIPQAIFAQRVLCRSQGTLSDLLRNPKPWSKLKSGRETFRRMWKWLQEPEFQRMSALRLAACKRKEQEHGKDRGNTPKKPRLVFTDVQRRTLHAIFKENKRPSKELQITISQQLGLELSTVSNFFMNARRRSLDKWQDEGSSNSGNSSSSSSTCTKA

As usually defined, the AC50 is the midpoint of the concentration-response curve, whichever way the signal moves. As to `CC(c1cc(C(C)(C)C)cc(C(C)(C)C)c1O)c1cc(C(C)(C)C)cc(C(C)(C)C)c1O`, the call in experiment [1], in [2], in experiment [3], in experiment [4], in experiment [5] and in experiment [6] was inactive. The call in experiment [7], in experiment [8], in experiment [9], in [10], in experiment [11] and in experiment [13] was inactive. For the same molecule, the molecule was called inactive in experiment [14], in experiment [15], in experiment [16], in experiment [17], in experiment [18] and in [19]. In addition, in experiment [20], the molecule was called inactive. For the same molecule, the AC50 in experiment [12] was 1.87 µM (active).

`CC(CC=O)CC(C)(C)C` (stereo not given): the outcome in experiment [1], in experiment [2], in [3], in [4], in experiment [5] and in experiment [6] was inactive. Also, the molecule was classed as inactive in experiment [7], in [8], in [9], in experiment [10], in experiment [11] and in [12]. Besides, the call in experiment [14], in [16], in experiment [17], in [18], in experiment [19] and in [20] was inactive.

For `C=C1C[C@H]2[C@@H]3C=C(C)C4=CC(=O)CC[C@]4(C)[C@H]3CC[C@]2(C)[C@@]1(OC(C)=O)C(C)=O`, the call in experiment [1], in [3], in [5], in [6], in [7] and in experiment [8] was inactive. Besides, the molecule was called inactive in experiment [11], in experiment [14], in experiment [15], in experiment [16], in experiment [17] and in [18]. For the same molecule, the AC50 in experiment [2] was 97.6 µM (active); in [4], 52.3 µM (active); in [9], 93.7 µM (active); in experiment [10], 93.6 µM (active); in experiment [13] it was 0.057 µM (active); in experiment [19] it was 96.4 µM (active). In addition, the concentration at half-maximal activity (AC50) in experiment [20] was 74.1 µM (active).

On to `CC1(C)CCC[C@]2(C)[C@H]3CC(=O)O[C@]3(C)CC[C@@H]12`, for which the outcome in experiment [1], in experiment [2], in experiment [3], in [4], in experiment [5] and in experiment [6] was inactive. In addition, the molecule was called inactive in experiment [7], in [8], in [9], in experiment [10], in [11] and in experiment [12]. Besides, the molecule was called inactive in experiment [13], in experiment [16], in experiment [17], in [18], in experiment [19] and in experiment [20].

The values are drawn from PubChem BioAssay (EPA / NIEHS).
